Assay results as given in PubChem BioAssay.
The source made the active and inactive calls. Unless noted, the rule behind the calls is not given here.

Assays:
[1] = test system: Wnt5a (protein binding on small-molecule microarray); experiment: Wnt5a binders on small-molecule microarray, primary screen, biophysical, 635/667 nm fluorescence (AID 1142); settings: 635 nm fluorescence, higher = more signal;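 note: fluorescence read at 667 nm with signal to noise per printed feature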
[2] = cell viability in Huh7 cells, primary screen, cytotoxicity control for HCV replication inhibitor project, CellTiter-Glo luminescence, basal, 48 h (AID 1143); settings: Huh7 HCV replicon, higher = more signal, called active from +8 up or from −8 down;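 note: Huh7 hepatoma cells carrying a hepatitis C replication reporter with no stimulus; test concentration not given here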
[3] = P. aeruginosa biofilm formation inhibitors, primary screen, PAO1 strain, BacTiter-Glo luminescence, LB-PBS (AID 1144); settings: 12 h, higher = more signal
[4] = CREB reporter modulators without forskolin, primary screen, cell-based, PC12, CRE-LacZ reporter, unstimulated (AID 1145); settings: no forskolin, luminescence, 4.5 h, higher = more signal, called active from +8 up or from −8 down
[5] = CREB reporter modulators under forskolin, primary screen, cell-based, PC12, CRE-LacZ reporter, forskolin-stimulated (AID 1146); settings: luminescence, 4.5 h, higher = more signal, called active from +8 up or from −8 down;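 note: PC12 cells with 6xCRE LacZ reporter stimulated by forskolin 10 µM; beta-galactosidase reporter signal reflecting CREB driven transcription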
[6] = target: Streptavidin (Streptomyces avidinii) (UniProt P22629); experiment: streptavidin binders on small-molecule microarray, primary screen, artefact control for SMM compound annotation, biophysical, 635/667 nm fluorescence (AID 1147); settings: streptavidin binding, higher = more signal;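 note: signal reflects streptavidin binding to arrayed compounds as a control protein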
Chain of Streptavidin (Streptomyces avidinii) (P22629 whole entry, looked up): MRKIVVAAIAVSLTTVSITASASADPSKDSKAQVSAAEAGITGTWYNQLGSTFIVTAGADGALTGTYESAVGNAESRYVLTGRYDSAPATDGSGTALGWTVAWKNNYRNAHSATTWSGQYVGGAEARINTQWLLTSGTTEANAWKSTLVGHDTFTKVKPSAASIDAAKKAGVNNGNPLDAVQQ

[7] = small-molecule binders of probe aInhba, primary screen, biochemical, small-molecule microarray, 635/667 nm fluorescence (AID 1148); settings: higher = more signal;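 note: score merges 667nm spot fluorescence with signal-to-noise for antibody binding to printed compounds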
[8] = target: Torsin-1A (Homo sapiens) (UniProt O14656); experiment: torsin A binders from cell lysate, primary screen, small-molecule microarray, wild-type, 635/667 nm (AID 1149); settings: COS7 hTOR1A-WT lysate, 635 nm fluorescence, higher = more signal
Chain of Torsin-1A (Homo sapiens) (O14656 whole entry, looked up): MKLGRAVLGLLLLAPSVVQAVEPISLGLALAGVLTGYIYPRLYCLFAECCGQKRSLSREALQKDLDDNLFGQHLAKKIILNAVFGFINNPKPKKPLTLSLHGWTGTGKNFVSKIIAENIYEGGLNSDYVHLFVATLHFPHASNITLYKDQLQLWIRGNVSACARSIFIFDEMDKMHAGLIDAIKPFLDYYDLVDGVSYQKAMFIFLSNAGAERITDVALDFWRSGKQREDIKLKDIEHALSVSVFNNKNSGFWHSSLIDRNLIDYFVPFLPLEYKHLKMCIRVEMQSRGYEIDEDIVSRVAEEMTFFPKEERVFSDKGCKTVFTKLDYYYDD

[9] = target: Torsin-1A (Homo sapiens) (UniProt O14656); experiment: small-molecule binders of mutant TOR1A in lysate, primary screen, cell lysate, small-molecule microarray, COS7 lysate, 635/667 nm fluorescence (AID 1150); settings: COS7 hTOR1A mutant lysate, 635 nm fluorescence, higher = more signal;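 note: score pools 667 nm emission and signal to noise measuring lysate protein binding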
[10] = test system: Sonic hedgehog protein (Shh); experiment: small-molecule binders of Shh protein, primary screen, biochemical, small-molecule microarray, 635/667 nm fluorescence (AID 1151); settings: small-molecule microarray binding, 635 nm fluorescence; higher = more signal;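 note: Shh protein binding to compounds spotted on small-molecule microarray slides; score combines spot fluorescence intensity with signal-to-noise across triplicate slides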

Structure (SMILES) | composite z-score [1] | z-score [2] | z-score [3] | z-score [4] | z-score [5] | composite z-score [6] | composite z-score [7] | composite z-score [8] | composite z-score [9] | composite z-score [10]
CCN(CC)c1ccc(N2CC=CC34O[C@@H]5/C=C\CCC(C)OC(=O)C5[C@H]3C(=O)N(CCCO)[C@@H]4C2=O)cc1 (stereo not given in full) | 0.0023 | -0.682 (inactive) | 3.06 (inactive) | 0.0564 (inactive) | -0.102 (inactive) | -0.946 | -0.211 | 1.23 | 2.02 | -0.403
O=C1CCCC=C1C(O)CCOCc1ccccc1 (stereo not given) | -0.0912 | 0.056 (inactive) | 0.964 (inactive) | 0.11 (inactive) | 0.0483 (inactive) | 0.787 | -0.2 | 0.728 | 0.0645 | 0.307
COCCOC(=O)N1C(=O)[C@@]2(c3cc(C#CCNC(N)=O)ccc31)[C@H](c1ccc(O)cc1)N1[C@H](c3ccccc3)[C@H](c3ccccc3)OC(=O)[C@H]1[C@@H]2C(=O)N1CCCCCCC1 | 0.272 | -0.446 (inactive) | -0.945 (inactive) | -1.57 (inactive) | 0.357 (inactive) | 0.445 | -0.186 | 0.4 | 0.527 | 1.65
COc1ccc(O[C@H]2C=C[C@@H](c3ccccc3)O[C@@H]2COC(=O)CCC(C)=NOC(C)CN2CCCCc3nc(C)c(C)cc32)cc1 (stereo not given in full) | -0.133 | -0.622 (inactive) | -0.28 (inactive) | -0.817 (inactive) | 0.287 (inactive) | 0.095 | -0.0719 | -0.406 | -0.489 | -0.0679
